Screening data as filed in PubChem BioAssay.
Many of the other results were omitted from the sample, so hits are more common in it than they were.
Dicer inh – blocks human Dicer maturation of pre-miR-21. AID 1347074. Q9UPY3. z-score at 25 µM. cat-ELCCA pre-miR-21 Dicer processing, chemiluminescence; stronger effect = higher value. actives 6% (n = 47,000); in the data active means z-score above about 3, passing the limit was not always enough;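 further: higher signal means more uncleaved substrate so more Dicer inhibition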
Hits are given with their value; – = inactive.

SMILES | Dicer inh
FC(F)(F)c1nnc(Nc2cccnc2)s1 | –
COc1ccc(Nc2nc3ccccc3c(=O)s2)cc1 | –
CCCCNc1ncnc2c1sc1nc(N3CCCC3)c3c(c12)CC(C)(C)OC3 | –
COc1ccc(OC)c(C2C(C(=O)OC(C)C)=C(C)NC3=C2C(=O)CC(c2ccccc2)C3)c1 (centres undefined) | –
CSc1scc(-c2cccc(C(F)(F)F)c2)c1C#N | –
O=c1c(-c2ccc3c(c2)OCCO3)coc2cc(O)ccc12 | –
Cc1ccc(Nc2ncnc3ccccc23)c(C)c1 | –
Cc1cc(C)c(S(=O)(=O)NCc2ccc3c(c2)OCO3)cc1Br | –
O=C(Oc1cccc2cccnc12)c1ccc2c(c1)-c1ccccc1C2=O | –
COc1ccccc1C1CCN(c2ccc(C3OCCCO3)cc2[N+](=O)[O-])CC1 | –
CCOC(=O)c1ccc2c3c(onc13)-c1ccccc1C2=O | –
O=C(O)c1cccc2cccc(S(=O)c3ccccc3CO)c12 (centres undefined) | –
O=C(O)/C(=N\NC(=O)c1ccccc1)c1ccccc1 | –
CCOC(=O)c1c(C)oc2ccc(OC(C)=O)cc12 | –
Cc1c(Cc2ccccc2)c(-n2ccnc2C)n2c(nc3ccccc32)c1C#N | –
O=c1oc(-c2ccc(Br)cc2)nc2scc(-c3cccs3)c12 | –
CC1(C)O[C@H]2OC[C@@H]3OC(C)(C)O[C@@H]3[C@H]2O1 | –
C=C1SC(Nc2ccccc2Cl)=NC1(C)C | –
CC1=C(C(=O)Nc2cccc(C)n2)C(c2ccc(Br)cc2)C2=C(CC(C)(C)CC2=O)N1 (centres undefined) | –
COC(=O)c1ccc(C2C(C(=O)OC3CCCCC3)=C(C)NC3=C2C(=O)CC(C)(C)C3)cc1 (centres undefined) | –
Cc1c(S(=O)(=O)c2ccc(Cl)cc2)csc1C(=O)O | –
Fc1cc(Cl)ccc1CSc1nc2ncccc2[nH]1 | –
CCc1ccc(-c2cc(O)cc3sc(=O)oc23)cc1 | –
Cc1ccc(N2CCn3c2nc2c3c(=O)n(CC(=O)O)c(=O)n2C)cc1C | –
CN/N=C/c1ncc(C(F)(F)F)cc1Cl | –
SMILES | Dicer inh
Nc1ccc(Sc2ccc(N)cc2C(=O)O)c(C(=O)O)c1 | –
O=C1CC(c2cccc(F)c2)c2c(n[nH]c2-c2ccccc2)N1 (centres undefined) | –
CCOC(=O)Cn1c(-c2cccnc2)nc(-c2ccccc2)c1-c1ccccc1 | –
CN(C)c1ccc(C=C2C(=O)N(c3ccccc3)C(=O)N(c3ccccc3)C2=O)cc1 | –
CSc1nc(=O)c2cccnc2n1-c1ccc(C)cc1 | –
Cc1ccc(S(=O)(=O)Nc2cccc3cccc(Br)c23)cc1 | 3.1
O=C1c2cccc3cccc(c23)C(=O)N1c1cccc(Cl)c1 | –
C#CC(CC)(CC)NC(=S)NCCc1ccccc1 | –
COC(=O)C1Cc2c([nH]c3ccccc23)C2(CCN(C)CC2)N1 (centres undefined) | –
Nc1ccc(CCc2nc3ccccc3[nH]2)cc1 | 6.5
CCc1ccc(CNc2nc3ccccc3n2CCN(CC)CC)cc1 | 3.3
C1=Cn2nc(/C=C/c3c[nH]c4ccccc34)nc2-c2ccccc2O1 | 4.2
CNC(=O)c1ncnnc1N(C)C(=O)NCc1ccccc1 | –
COc1cc(C2SCCS2)cc(Br)c1OC(=O)c1cccs1 | –
Cc1nc2scc(-c3ccc(Cl)cc3)n2c(=O)c1Oc1ccc(Cl)cc1 | –
Cc1ccc(S(=O)(=O)Nc2ccc(Cl)c3cccnc23)cc1 | 3.2
O=C(Nc1cnc2sc3ccccc3n2c1=O)c1ccc(F)cc1 | –
CCCCCCOc1ccc(NS(=O)(=O)c2ccc(F)cc2)cc1 | –
Cc1cc(=O)n2ncnc2n1CC(=O)N/N=C/c1ccc(Cl)cc1 | –
Cc1cc(C)nc(N2CCC(NC3CC(=O)N(c4ccc(F)cc4)C3=O)CC2)n1 (centres undefined) | –
Cc1ccc(N2C(=O)SC(Nc3ccc(S(N)(=O)=O)cc3)C2=O)cc1 (centres undefined) | –
Cc1sc(N)nc1-c1ccc(CC(C)C)cc1 | –
Cc1nn(-c2ccccc2)c2c1C1=C(C(=O)CC(C)(C)C1)C(c1ccc(N(C)C)cc1)N2 (centres undefined) | 3.4
CN(C)c1ccc(C2CC(=O)C3=C(C2)Nc2ccccc2NC3c2ccccc2)cc1 (centres undefined) | 4.8
CC1COC(c2cccc([N+](=O)[O-])c2)N1 (centres undefined) | –
SMILES | Dicer inh
CN1CCN(C(c2cccs2)c2ccc3cccnc3c2O)CC1 (centres undefined) | –
COC(=O)CC(=O)NC(CSC(=O)Nc1ccc(Cl)cc1)C(=O)OC (centres undefined) | –
CCC(C)OC(=O)C1=C(C)NC2=C(C(=O)CC(c3ccccc3)C2)C1c1ccc(N(C)C)cc1 (centres undefined) | 3.34
Cc1nc(-c2ccc(Cl)cc2)cs1 | –
Cn1nc(-c2ccc(S(=O)(=O)NCC(=O)NNS(=O)(=O)c3ccc(Cl)cc3)s2)cc1C(F)(F)F | –
CSc1ccccc1NC(=O)c1cc2n(n1)C(C(F)(F)F)CC(c1ccco1)N2 (centres undefined) | –
CCOC(=O)c1c(C)n(C)c2cc(-c3ccc(C)cc3)c(O)cc12 | –
COC(=O)C1=CC2C3C(=O)N(c4cc(Cl)cc(Cl)c4)C(=O)C3C1C1C(=O)N(c3cc(Cl)cc(Cl)c3)C(=O)C21 (centres undefined) | –
C=CCOC(=O)c1sc(N2C(=O)c3oc4ccc(F)cc4c(=O)c3C2c2cccc(O)c2)nc1C (centres undefined) | –
O=c1c(-c2ccccc2Cl)coc2c(CN3CCN(Cc4ccccc4)CC3)c(O)ccc12 | –
CCOC(=O)CSc1nc(C)c2cc(C)c(C)cc2n1 | –
Cc1noc(C)c1S(=O)(=O)N=S(C)(=O)c1ccc(Cl)cc1 (centres undefined) | –
C=CCN1C(=O)SC(CC(=O)O)C1=O (centres undefined) | –
COC(=O)/C(C#N)=C/c1ccc(Cl)cc1 | –
CCCS(=O)(=O)N1CCN(C2CCN(C(=O)OCC)CC2)CC1 | –
COC(=O)C(C(=O)Nc1cc(C)on1)C1CCCC1 (centres undefined) | –
Nc1nc(COc2cccc3cccnc23)nc(Nc2ccc(Cl)cc2)n1 | –
COc1ccc(C2C3CCc4ccccc4C3=NN2CCOC(=O)C2CC2)cc1 (centres undefined) | 4.8
O=c1oc(-c2ccc(Cl)cc2)nc2ccccc12 | –
Cn1c(=O)n(CC(=O)O)c(=O)c2c1nc1n2CCCN1c1ccc(Cl)cc1 | 3
c1ccc(-c2nnc3sc(-c4cccnc4)nn23)cc1 | –
COc1cccc(-c2nc(-c3ccc(Cl)cc3)no2)c1 | 3
CCN(CC)CC(=O)N1c2ccccc2Sc2ccccc21 | –
CCOC(=O)c1cnc(SCC(=O)c2ccc(Cl)c(C)c2)nc1N | –
CCn1c(NCc2cc(Cl)ccc2O)nc2ccccc21 | 3
SMILES | Dicer inh
C=CCn1c(SCC(=O)OCC)nc2c(c1=O)C1(CCCC1)Cc1ccccc1-2 | –
CC1CCCC(C)N1C(=O)Cn1cc(C(=O)C2CCCCC2)c2ccccc21 (centres undefined) | –
O=C(Nc1nccs1)c1cc2ccccc2o1 | –
C(=C\c1ccccc1)/CN1CCN(C/C=C/c2ccccc2)CC1 | –
O=C(CN1C(=O)c2cccc3cccc1c23)N1CCN(c2ccc(F)cc2)CC1 | –
COc1ccccc1NC(=S)NNC(=O)CC#N | –
O=C(O)c1cc(-c2cccc(Br)c2)nc2cc(C(F)(F)F)cc(C(F)(F)F)c12 | –
Cc1ccc(-c2nc(N)sc2-c2ccccc2)cc1 | 3.1
O=c1[nH]nc(SCc2ccccc2)n1-c1ccc(OCc2ccccc2)cc1 | –
Cn1nccc1NS(=O)(=O)c1ccc(C(C)(C)C)cc1 | –
S=c1[nH]nc(CSCc2cccc3ccccc23)n1C1CCCCC1 | 3.6
